Assay outcomes: PubChem BioAssay, National Center for Advancing Translational Sciences (NCATS)
In the library only some 5.5% were active in any assay of this set; here they are far more common.
Giardia kill: Giardia lamblia killing | activity change, % at 7.66 µM, hits read low | 0.15% of 340,000 active | AID 540267 | Giardia lamblia trophozoite viability; in the data active = activity change below about -80%; inconclusive = between about -30% and that limit;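 also: parasites exposed to compound for two days anaerobically before the ATP read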
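Anaerobic 48 hrs incubation at 37 deg C of 100 trophozoites/well with test compounds; ATPLite 1-Step luminescence, 15-30 min RT, reports cellular ATP as viability.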
ELG1 repair inh: blocks ELG1-dependent DNA repair in HEK293T cells | HEK293T ELG1-luciferase reporter, luminescence, 16 h; DNA damage induced by 5-fluorouridine | Potency, µM (series often up to 46.1 µM), for the others: at the highest dose activity change, negative = inhibition, usual class: inhibitors | 2.3% of 330,000 active | AID 504467; also: potency is read from the fitted curve at half-maximal effect; nearly all actives have a fitted effect of over 55% in size
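In this reporter screen, reduction of luminescence relative to DMSO vehicle indicated activity. Compounds and 5-fluorouridine were added together to 2,000 cells per well, incubated for 16 hr at 37 °C, then developed with ONE-Glo.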
Sfp inh: inhibitors of Bacillus subtilis Sfp phosphopantetheinyl transferase. Q9F4F7. Biochemical Sfp PPTase activity, qHTS. Potency, µM, for the others: largest response in the series, negative = inhibition, most hits filed as inhibitors. 3.5% of 310,000 active. AID 1490;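 also: the enzyme is Sfp with the accession as filed and its product quenches rhodamine fluorescence; potency is read from the fitted curve at half-maximal effect; 0% = enzyme reaction without inhibitor and -100% = no enzyme wells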
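Reaction rates are the 30-min fluorescence difference (ex 525, em 598 nm) in wells containing 15 nM Sfp, 5 uM rhodamine-CoA and 12.5 uM BHQ-2-YbbR at pH 7.6 with 10 mM MgCl2.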
Coupling enz: inhibits coupling enzyme system, counter-screen for aldolase hits; coupling enzyme system counterscreen, AmpLite Red fluorescence; activity change, negative = inhibition, % at 58.2 µM, hits read low; 0.67% of 290,000 active; in the data active = activity change below about -30%
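Final compound at 57.5 uM, incubated 10 min at RT with coupling enzyme reagent (glyceraldehyde-3-phosphate), then 20 min with substrate and AmpLite Red detection. Fluorescence read at 525/598 nm; tests interference with the coupling assay, not aldolase inhibition.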
Starred values were filed as active, the others as inactive; ? = inconclusive; / = no result given; ! = a repeat was not active. Unless noted, calls follow the shape of the dose curve; as a rule, active = well fitted curve in the direction sought with a large enough effect; inconclusive = small, poorly fitted or top-dose-only effect, or another doubt; inactive = no such curve, though single readings can be large; an effect the other way counts as inactive or inconclusive. Unless noted, % is scaled to controls: 0 for no effect and ±100 for the full control effect.

SMILES	Giardia kill	ELG1 repair inh	Sfp inh	Coupling enz
Cc1ccc(C(=O)CSc2nnc3c4ccccc4nc(C(C)(C)C)n23)cc1	-9.8	16.4µM*	-10.9%	0.4
Cc1ccc(-c2c(C(=O)N/N=C/c3ccco3)nnn2-c2nonc2N)cc1	21.6	-1.1%	8.4%	-15.0
C=CC(=O)N(CCC)C(c1ccccc1)c1ccccc1OC (stereo not given)	-16.7	-1.6%	/	/
Cc1ccc(NC(=O)CN(C)C(=O)Cc2ccc(Cl)cc2Cl)cc1	20.6	-1.6%	-5.9%	-1.1
O=C1c2nc3cc(-c4ccco4)[nH]n3c(=O)c2CN1Cc1ccccc1	-2.0	1.4%	20µM*	2.4
Cc1ccccc1-c1nc(CN2CCC(C(=O)NC3CC3)CC2)c(C)o1	-4.6	-3.0%	7.5%	-3.4
O=C(N/N=C/c1ccc([N+](=O)[O-])o1)c1cc2c(ccc3ccccc32)o1	?	15.7%	?	5.2
CN(C)C(=S)c1ccc(N(C)C)cc1	9.3	-0.1%	15.8µM*	6.4
O=S(=O)(c1ccccc1)N1CCN=C1SCc1ccc(Cl)c(Cl)c1	16.6	9.4%	5.3%	-4.9
CN(CCCc1cnc[nH]1)C(=S)NCCCN(Cc1ccc(Cl)cc1)c1ccc(Br)cn1	-2.9	/	/	/
CCCCNS(=O)(=O)CCNCc1ccco1	-29.3	-0.9%	/	/
CCOC(=O)c1c(C)nc2sc3c(=O)n(-c4ccc(C(C)=O)cc4)nnc3c2c1-c1ccc(Cl)cc1	32.0	?	-9.8%	9.3
CCCCn1c(N)c(N(CC(C)C)C(=O)c2ccc(Br)s2)c(=O)[nH]c1=O	-12.8	2.0%	10.3%	3.5
CCCCCCCCn1cnc2c(N)c(C)c(C)cc21	12.0	10.1%	-9.1%	-1.3
COc1ccc(C(=O)/C=C2/Sc3cc4c(cc3N2C)OCO4)cc1	-17.6	?	?	0.3
COc1ccc2cc(C#N)c(=O)oc2c1	/	/	27.1%	-1.8
COc1ccc(CC(=O)Nc2nc(-c3ccccc3)c(C(C)=O)s2)cc1OC	-1.7	18.3µM*	-9.5%	-3.1
N#C/C(=C(/O)CCl)c1nc2c(s1)CCc1ccccc1-2	17.4	?	56.2µM*	-19.2
NC(=O)c1ccsc1N	/	7.4%	20µM*	-11.2
N=C(N)S/C=C\C(=O)O	/	/	7.94µM*	0.6
c1ccc(Cn2c(-c3ccccc3)c[n+]3c2SCCC3)cc1	-8.6	13µM*	2.2%	-1.3
COc1cc(C(=O)NCCN2C(=O)S/C(=C\c3cccs3)C2=O)cc(OC)c1OC	15.7	-3.9%	16.9%	-0.4
Cc1nc2ccccn2c1-c1ccnn1S(=O)(=O)c1ccc(F)cc1	0.6	18.3µM*	-6.3%	-16.2
Cc1ccccc1/C=N/Nc1ccnc2cc(Cl)ccc12	?	?	-11.9%	4.2
CC(NC(=O)C12CC3CC(CC(C3)C1)C2)C(=O)N/N=C/C1=C(N2CCOCC2)C(=C\c2cccc([N+](=O)[O-])c2)/CC1 (stereo not given)	-6.3	6.51µM*	-3.1%	-1.2
SMILES	Giardia kill	ELG1 repair inh	Sfp inh	Coupling enz
Cc1ccc(CN(C(=O)CNC(=O)c2cccs2)C(C(=O)NCC2CCCO2)c2ccccc2)cc1 (stereo not given)	4.6	9.2µM*	12.8%	2.3
CN(Cc1ccccc1)C(=O)c1ccc(NC(=O)Cc2cccc(NC(=O)C3CCN(C(=O)C4CCC4)CC3)c2)cc1	9.5	5.17µM*	/	/
CCOC(=O)CN(C(=O)COC(=O)C1=NNC(=O)CC1)c1ccc(F)cc1	-4.3	?	/	/
COc1ccc(NC(=O)/C(Cl)=C(/Cl)S(=O)Cc2ccccc2)cn1 (stereo not given)	-20.6	8.2µM*	39.8µM*	2.3
Cc1ccc(S(=O)(=O)N2CCC(C(=O)N3CCCC3C(=O)N[C@@H](CC(C)C)C(=O)NCC(N)=O)CC2)cc1 (stereo not given in full)	9.2	5.1%	-2.9%	3.0
C=CCn1c(C)cc(C2=NNC(=NC(C)(C)C)SC2)c1C	?	?	56.2µM*	-3.5
CCCN(Cc1ccc(N(C)C)cc1)CC1CC1	11.2	11.9%	89.1µM*	-49.7*
CCN(CC)S(=O)(=O)c1cc(NC(=O)C(C)N2CCN(c3ccccn3)CC2)ccc1C (stereo not given)	-15.1	20.6µM*	16.6%	5.5
N#Cc1c(SCC(=O)Nc2cccc(F)c2)sc2c(O)cc(=O)[nH]c12	9.4	2.7%	56.2µM*	0.6
N#Cc1ccc(CN2CC[C@@]3(CCCN(C(=O)c4cccc(F)c4)C3)C2)cc1	/	/	-1.5%	1.1
O=C(Nc1ccc(-c2n[nH]c(=S)o2)cc1)c1ccccc1Br	-2.9	7.0%	-6.8%	11.2
CS(=O)(=O)Nc1ccc([N+](=O)[O-])cc1Oc1ccccc1	-0.1	-4.5%	56.2µM*!	6.3
CN1CCc2c(n(CC(O)CNCc3ccccc3)c3ccccc23)C1=O (stereo not given)	-7.6	-14.8%	-13.7%	-24.3
CSc1nc(-c2ccco2)nn1S(=O)(=O)c1ccc(C)cc1	?	17.5%	44.7µM*	-34.3*
COc1cc(OC)c(OC)cc1/C=C1\Oc2cc(OCC(=O)N3Cc4ccccc4C[C@H]3C(=O)O)ccc2C1=O	-12.6	5.3%	19.0%	1.8
CC1(C)CC(=O)C(C(C2=C(O)CC(C)(C)CC2=O)c2cccc(O)c2)C(=O)C1 (stereo not given)	-2.6	-3.3%	22.4µM*	0.4
COCCNC(=O)CN(c1ccc(F)cc1)S(=O)(=O)c1ccc2c(c1)OCCO2	-2.3	3.4%	11.1%	1.6
CCOC(=O)Cc1csc(NC(=O)Nc2ccc(Cl)cc2)n1	0.2	18.3µM*	20.0%	0.2
CC(C)N(C(=O)CSc1nnc(-c2cc3ccccc3cc2O)n1Cc1ccco1)C(C)C	-3.2	?	-19.5%	-0.5
O=C(NC1CC(=O)N(c2cccc(F)c2)C1)N1CCN(C(=O)c2ccco2)CC1 (stereo not given)	-9.5	17.2%	/	/
Cc1ccc(C)c(N(C(=O)Cn2nnc3ccccc32)C(C(=O)NCc2ccco2)c2ccncc2)c1 (stereo not given)	1.4	0.5%	1.5%	-2.2
COc1ccccc1CN(Cc1cc2c(C)ccc(C)c2[nH]c1=O)Cc1nnnn1Cc1ccco1	3.2	18.4µM*	20µM*	-1.1
NC(C(=O)O)[C@H](O)C(=O)O (stereo not given in full)	/	/	56.2µM*	/
O=C(Cc1nc2ccccc2s1)c1ccc(O)cc1O	/	?	50.1µM*	6.7
CC1(C)OC2C(CO)OC(n3cnc4c(=O)[nH]cnc43)C2O1 (stereo not given)	/	/	9.1%	1.7
COc1cccc(CNC(=O)CCn2ccc3cc(S(=O)(=O)N4CCCC4)ccc32)c1	-8.4	4.3%	23.0%	-1.8
COc1cc(CNc2ccc(O)cc2)cc(Br)c1OCc1ccccc1	-13.0	?	22.4µM*	-40.8*
COc1cc(NC(=O)c2cccc([N+](=O)[O-])c2)ccc1NC(=O)c1ccco1	-0.7	-4.6%	?	1.2
Cc1ccc(-c2c(=O)n(OCc3ccccn3)c3ccccc3[n+]2[O-])cc1	/	?	2.4%	1.7
